# High-throughput results (PubChem)
# A selection: hits, their analogues and other compounds. The true share with any hit is near 12%.
# PLK1 PBD inh = qHTS for Inhibitors of PLK1-PDB (polo-like kinase 1 - polo-box domain): Primary Screen; AID 720504, 2013; Potency, µM, for the others: max response, negative = inhibition, most hits filed as inhibitors; Serine/threonine-protein kinase PLK1 (Homo sapiens), P53350; hit rate 2.8% among 360,000; Plk1 PBD binding of FITC phosphopeptide, fluorescence polarization; also: series mostly up to about 57 µM; nearly all actives have a fitted effect of over 65% in size
# Target sequence (P53350 whole entry, looked up, the tested form may be a part): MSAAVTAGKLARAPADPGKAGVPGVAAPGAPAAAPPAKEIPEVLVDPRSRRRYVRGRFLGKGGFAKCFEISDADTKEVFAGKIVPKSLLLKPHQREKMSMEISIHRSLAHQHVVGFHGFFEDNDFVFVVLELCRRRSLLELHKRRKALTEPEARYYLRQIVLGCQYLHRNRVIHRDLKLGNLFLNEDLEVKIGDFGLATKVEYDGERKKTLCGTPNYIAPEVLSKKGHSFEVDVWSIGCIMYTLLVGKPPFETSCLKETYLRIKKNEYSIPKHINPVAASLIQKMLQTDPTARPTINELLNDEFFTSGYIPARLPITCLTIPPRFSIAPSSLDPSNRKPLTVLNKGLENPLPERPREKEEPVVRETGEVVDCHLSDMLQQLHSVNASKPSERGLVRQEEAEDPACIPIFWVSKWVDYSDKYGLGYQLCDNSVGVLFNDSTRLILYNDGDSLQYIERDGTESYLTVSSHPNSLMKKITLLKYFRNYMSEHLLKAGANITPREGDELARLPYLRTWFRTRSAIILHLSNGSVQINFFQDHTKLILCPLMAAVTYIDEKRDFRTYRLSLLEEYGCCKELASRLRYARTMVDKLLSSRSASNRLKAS
# RORgamma inh = qHTS for inhibitors of ROR gamma transcriptional activity | Nuclear receptor ROR-gamma (Mus musculus), P51450 | Drosophila S2 Gal4-RORgamma UAS-luciferase reporter, 20 h | Potency, µM (doses to about 53.6 µM), for the others: top-dose activity change, negative = inhibition, hits mostly inhibitors | hit rate 5.4% among 310,000; also: nearly all actives have a fitted effect of over 60% in size
#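 ROR gamma transcriptional activity was tracked as Gal4-UAS luciferase output in stably transfected Drosophila Schneider cells, with compound added 1 hr before 700 uM copper sulfate induction and a 20 hr ambient-temperature incubation.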
# Sfp PPTase inh = qHTS Assay for Inhibitors of Bacillus subtilis Sfp phosphopantetheinyl transferase (PPTase); 4'-phosphopantetheinyl transferase ffp (Bacillus subtilis), Q9F4F7; Biochemical Sfp PPTase activity, qHTS; Potency, µM, for the others: largest response in the series, negative = inhibition, actives largely listed as inhibitors; hit rate 3.5% among 310,000;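 also: the enzyme is Sfp with the accession as filed and its product quenches rhodamine fluorescence; 0% = enzyme reaction without inhibitor and -100% = no enzyme wells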
#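 Buffer: 50 mM Hepes-Na pH 7.6, 10 mM MgCl2, 0.01% Nonidet P-40, 0.01% BSA. Enzyme 15 nM, pre-exposed to compound 15 min; substrates then added and fluorescence change tracked over 30 min.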
# ALDH1A1 inh = qHTS Assay for Inhibitors of Aldehyde Dehydrogenase 1 (ALDH1A1); Potency, µM (doses to about 75.3 µM), inactives show at the highest dose activity, negative = inhibition, most hits filed as inhibitors; AID 1030, 2008; Purified ALDH1A1, NADH fluorescence, propionaldehyde substrate; hit rate 7.3% among 220,000; Aldehyde dehydrogenase 1A1 (Homo sapiens), P00352; active = well fitted inhibition curve with a large enough effect, not every such curve was filed as active; inconclusive = small, poorly fitted or top-dose-only effect, or another doubt; inactive = no such curve, though single readings can be large or run the other way;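 also: plate controls were no enzyme wells and a reference inhibitor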
# VP16 counter = VP16 counterscreen qHTS for inhibitors of ROR gamma transcriptional activity. Drosophila S2 Gal4-VP16 UAS-luciferase, luminescence, 20 h. Potency, µM (top dose mostly 53.6 µM), without a hit: at the top dose activity, negative = inhibition, actives largely listed as inhibitors. hit rate 3.5% among 310,000;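 also: Gal4-VP16 expression switched on by copper sulfate through the metallothionein promoter; nearly all actives have a fitted effect of over 50% in size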
# The depositor's hits bear a star; ? = inconclusive; . = not tested or not shown; [ ] = another dose, or the depositor's remark. Unless noted, calls follow the shape of the dose curve; as a rule, active = well fitted curve in the direction sought with a large enough effect; inconclusive = small, poorly fitted or top-dose-only effect, or another doubt; inactive = no such curve, though single readings can be large; an effect the other way counts as inactive or inconclusive. Unless noted, % is scaled to controls: 0 for no effect and ±100 for the full control effect; potency is read from the fitted curve at half-maximal effect.
SMILES,PLK1 PBD inh,RORgamma inh,Sfp PPTase inh,ALDH1A1 inh,VP16 counter
CCOC(=O)C1=NN(C(=O)c2ccc(OC)cc2)C(O)(c2ccc(Cl)cc2)C1 (configuration not stated),-6%,10µM*,-14%,18µM*,?
Cn1nc(N)c2ncc(-c3ccc(Cl)cc3)nc21,1%,.,.,.,.
CCOc1ccccc1NC(=O)CCS(=O)(=O)c1ccc2c(c1)CCN2C(C)=O,21µM*,0%,7%,.,-6%
CC1=NN(c2ccccc2)C(=O)/C1=C/C=C/C=C/N(C)C,42%,-9%,?,-12%,-25%
CCOC(=O)C(Cc1c[nH]c2ccc([N+](=O)[O-])cc12)(NC(C)=O)C(=O)OCC,1%,.,.,.,.
O=C1CC(SCc2nc3ccccc3[nH]2)C(=O)N1c1ccc(F)c(Cl)c1 (configuration not stated),-12%,?,-17%,5µM*,-25%
COC(=O)c1ccc(CSc2n[nH]c(C)n2)o1,-4%,0%,11%,7%,0%
COc1ccc(Oc2nc3c(c(=O)n(C)c(=O)n3C)n2Cc2ccccc2)cc1,27µM*,16%,6%,16µM*,-15%
COc1ccc(-c2nn(CCC#N)cc2/C=N/O)cc1OC,-18%,-3%,-19%,18µM*,-2%
O=C(CS(=O)(=O)c1ccccc1)c1cc2ccccc2oc1=O,?,-32%,4%,.,-1%
CC(C)N1CCc2c(sc(NC(=O)c3cc4cc([N+](=O)[O-])ccc4s3)c2C(N)=O)C1,-3%,?,?,?,?
CCOc1cc2c(cc1OC)C(c1cccc([N+](=O)[O-])c1)NCC2 (configuration not stated),4.7µM*,-13%,0%,5%,4%
CCOC(=O)c1sc(NC(=O)c2cccnc2)c(C#N)c1C,-6%,34%,0%,-8%,-8%
CC(=O)N1CC(C)Sc2ccc(S(=O)(=O)NCc3ccccc3Cl)cc21 (configuration not stated),-3%,11%,12%,.,-7%
CCN1C(=O)/C(=C2/Sc3ccccc3N2CC)S/C1=N\c1ncn[nH]1,6%,11µM*,-19%,?,5µM*
CCC(=O)N1CC23C=CC(CC2CC12CCCCC2)O3 (configuration not stated),-3%,-16%,2%,16µM*,-1%
COc1ccc(NC(C)=O)cc1S(=O)(=O)NCc1ccc2c(c1)OCO2,-11%,.,.,.,.
COc1ccc(C[C@H]2CN3C(=NC[C@@H]3Cc3ccccc3)N2C[C@H](C)NC(=O)CCC2CCCCC2)cc1,.,?,-18%,.,-11%
Cc1cc(C)nc(SCc2ccc(C(=O)N/N=C3\CCCC(=O)C3)cc2)n1,2%,-2%,-8%,8.9µM*,-2%
Cc1cc(C)c2[nH]c(O)c(N=Nc3ccc(C(=O)O)cc3)c2c1,-17%,37%,10%,.,-15%
COc1ccc(N2C(=O)C3C(c4ccc(C(=O)O)cc4)NC(Cc4ccccc4)(C(=O)O)C3C2=O)c([N+](=O)[O-])c1 (configuration not stated),-5%,2%,-24%,11µM*,-24%
CC(C)Cn1c(/C=C/c2ccccc2)nc2ccccc21,-3%,11µM*,-19%,?,11µM*
COc1cccc(C(=O)NNC(=O)Cc2csc(N)n2)c1,-2%,-47%,56µM*,10%,14%
CN(C)Cc1ccccc1-c1cc(NCc2ccccc2)ncn1,.,?,16%,?,1%
COc1cccc(NC=C2C(=O)OC(C)(C)OC2=O)c1,-5%,20%,10%,10µM*,3%
SMILES,PLK1 PBD inh,RORgamma inh,Sfp PPTase inh,ALDH1A1 inh,VP16 counter
CC(=O)Nc1ccc(SCC(=O)c2cc(C)n(-c3ccccc3)c2C)cc1,-23%,2%,-7%,-11%,7%
CCN(CC)CC(O)CCCCCCCCC(=O)OC (configuration not stated),6%,22%,8%,.,-3%
COCCNc1ncnc2ccc(-c3ccccc3C)cc12,.,?,79µM*,?,?
O=C(Nc1nccs1)c1ccc(COc2ccc(Cl)cc2)o1,-4%,13µM*,-8%,-6%,-29%
Cc1ccc(S(=O)(=O)Oc2cccc(/C=N/n3cnnc3)c2)cc1,-8%,2%,-6%,0.89µM*,?
CCOCCCNC(=O)CN1C(=O)CSc2cc(S(=O)(=O)N3CCCCCC3)ccc21,-8%,-12%,6%,10µM*,1%
CC1CCCCN1c1nc2nonc2nc1N1CCCCC1C (configuration not stated),-14%,0%,8%,2.2µM*,-2%
COC(=O)C1C(=O)N(S(=O)(=O)c2ccc([N+](=O)[O-])cc2)c2ccccc21 (configuration not stated),-16%,.,.,.,.
CC(=O)N1c2ccc(S(=O)(=O)N3CCC(C(=O)NCc4ccc(Cl)cc4)CC3)cc2CC1C (configuration not stated),7.5µM*,?,1%,.,-21%
CCCCc1nc2c(c3c1C[C@H](C)OC3)CN(C(=O)NCc1ccco1)CC2,.,.,3%,5%[13.5 µM],.
COC(=O)c1cc(=O)n(Cc2ccccc2)c(=NCc2ccccc2)s1,.,-5%,3%,11%,-5%
CCOC(=O)N1CCC(=NNc2nc(C)cc(=O)[nH]2)CC1,-13%,-22%,79µM*,7%,-5%
C/C(Cl)=C\CSc1nnc2n(N)c(=O)c3ccccc3n12,-3%,25%,-5%,18µM*,-7%
CC1=NN(c2cccc(C(=O)O)c2)C(=O)/C1=C\C=C/c1ccccc1,5.3µM*,1.1µM*,50µM*,?,3.5µM*
[O-]/[N+](=C\C=C\c1ccccc1)c1ccccc1,-5%,25%,4%,.,18%
CCCC(C)c1nnc(NC(=O)C2CC(=O)N(CCc3ccc(F)cc3)C2)s1 (configuration not stated),6µM*,?,28µM*,.,-7%
COc1ccc(CNc2ncncc2-c2ccccc2Cl)c(OC)c1,.,9%,?,?,0%
COc1cccc2sc3cc(C#CC4(O)CCCCC4)ccc3c(=O)c12,0%,.,.,.,.
Cn1c(=O)c(C(=O)COC(=O)c2cc(C(F)(F)F)nc3c(C(F)(F)F)cccc23)c(N)n(Cc2ccccc2)c1=O,.,-16%,-6%,-6%,-5%
C/C=C/C=N/Nc1nc(-c2ccc([N+](=O)[O-])cc2)cs1,-8%,24%,17%,7%,-8%
